This is an account of results in PubChem BioAssay AID2314 (National Center for Advancing Translational Sciences (NCATS), 2010).

Screen size: about 300,000 compounds; about 37,000 (12%) were called active. Rule as the data show it: active = max response mostly above about 13% (no sharp cut-off); inactive = mostly below about 14%. Only a selection was taken, and actives are over-represented in it overall.

The test in a line: Cycloheximide Counterscreen for Small Molecule Inhibitors of Shiga Toxin. Also: read at 38.3 µM for the half of the compounds with a filed dose; 0% is about no effect. As to conditions: cell reporter, cycloheximide protein synthesis inhibition counterscreen; stronger effect = higher value. In general terms: A counterscreen serves to expose hits that act by an unwanted route or on another target.
In the case of `Cc1ccc(CN2CCN(Cc3ccccc3-c3ccco3)CC2CCO)o1` (centres undefined), the max response was -2.94% (inactive).
As for `CC1CCN(c2ccc(C(=O)Nc3nnc(C4CC4)s3)cc2[N+](=O)[O-])CC1`, the figure is -2.98% (inactive); as for `CCOc1ccc2nc(Cl)c(C3CC(c4ccccc4)=NN3C(=O)c3cccs3)cc2c1` (centres undefined), -1.42% (inactive).
As for `CCOC(=O)CSc1nc2ccc(C)cc2n2cnnc12`, the figure is 7.14% (inactive); as for `O=C(O)CCC(=O)O`, 7.04% (inactive).
As for `O=C1c2ccccc2C(=O)N1CCc1nn[nH]n1`, the figure is -3.78% (inactive); as for `CCC(Oc1ccccc1C)C(=O)Nc1ccc(S(=O)(=O)Nc2cc(C)on2)cc1` (centres undefined), -7.98% (inactive).
Regarding `CN(C)c1ccc(C2N(C)C(=O)c3ccccc3N2C)cc1` (centres undefined), the max response was -2.11% (inactive).
The result for `CCOC(=O)C1=C(C)NC(=O)N(C(C)=O)C1c1ccc(Cl)cc1` (centres undefined) reads -4.1% (inactive); that for `Cc1ccc(C(=O)CSc2ccccc2C(=O)O)cc1`, 20.8% (active); that for `COc1ccc(CCN2CC(C(=O)NCCN3CCNC3=O)CCC2=O)cc1` (centres undefined), 7.2% (inactive).
As for `Cc1ccc(N2C(=O)CC(Sc3ncn[nH]3)C2=O)cc1` (centres undefined), the figure is -4.4% (inactive); as for `O=C(c1ccc(F)cc1)n1cc(C(=S)N2CCOCC2)c2ccccc21`, 7.24% (inactive); as for `Brc1ccc(C2CC(c3ccccc3)=Nc3ccccc3N2)cc1` (centres undefined), 43.8% (active).
As for `COc1cc(/C=C2\SC(=O)NC2=O)ccc1OCc1ccc(Cl)nc1`, the figure is -3.18% (inactive); as for `COc1ccccc1NC(=O)CSc1nc2sc3c(c2c(=O)n1-c1ccccc1)CCN(C)C3`, 33.2% (active).
`COc1cc(/C=N\Nc2ccc([N+](=O)[O-])cn2)ccc1OCC(=O)O`: the max response is 15.7% (inactive).
`O=c1[nH]c(-c2cccs2)nc2ccccc12`: the max response was 20% (inactive).
As to `O=C(O)CCCN1C(=O)c2ccccc2Sc2ncccc21`, the max response is -1.01% (inactive).
As for `O=C(Nc1cccc2cccnc12)c1cccc(N2C(=O)CCC2=O)c1`, the figure is -3.63% (inactive); as for `O=C(Nc1cccc2ccccc12)N1CCN(Cc2ccc3c(c2)OCO3)CC1`, -0.788% (inactive).
As for `Cc1noc(NS(=O)(=O)c2ccc(N/C=C/C(=O)c3ccccc3)cc2)c1C`, the figure is 38.5% (active); as for `O=C(NCc1cccnc1)Nc1ccccc1F`, 6.78% (inactive).
For the molecule `Cc1ccc(C(=O)NN(CCC#N)C2=NS(=O)(=O)c3ccccc32)cc1`, the max response was 0.601% (inactive).
With `CCC(=O)N1c2ccc(S(=O)(=O)NCc3ccco3)cc2CC1C` (centres undefined), the max response is 19.8% (inactive).
Regarding `Cc1nnc2n1N=C(c1ccc3c(c1)NC(=O)CO3)CS2`, the max response was -0.735% (inactive).
For the molecule `Cc1cc(S(=O)(=O)NC2CCCC2)ccc1-n1cnnn1`, the max response was -1.68% (inactive).
As for `O=C(NNC(=S)NC1CC2CCC1C2)c1ccc(Cl)cc1` (centres undefined), the figure is 11.9% (active).
As for `CN(CCc1ccccc1)c1ccc([N+](=O)[O-])cn1`, the max response was 0.432% (inactive).
The result for `Cc1ccc(S(=O)(=O)N2CCN(C)CC2)cc1C(=O)NC1CCCCC1` reads -0.406% (inactive).
As for `C=CCSc1nc(N)cc(=O)[nH]1`, the figure is 13.9% (inactive); as for `Cc1ccc(Cc2cnc(NC(=O)/C(C#N)=C/c3ccc(-c4cccc([N+](=O)[O-])c4)o3)s2)cc1`, -0.479% (inactive).
As for `CC(=O)NC(CC(=O)Nc1nc(-c2ccccc2)c(C(C)=O)s1)c1ccccc1` (centres undefined), the figure is -6.12% (inactive); as for `CCOC(=O)N1CCN(C(=O)c2ccc3c(c2)N(Cc2ccc(C)cc2)CCS3)CC1`, -0.464% (inactive); as for `COc1cc(/C=N/Nc2nc3ccccc3s2)ccc1O`, 72.3% (active).
As to `O=C(CC1CCCCC1)NCc1ccco1`, the max response is -1.2% (inactive).
The result for `CC(=O)c1cc(C#N)c(SCC(=O)C(C)(C)C)nc1C` reads 55.2% (active).
As for `COc1cccc(C(=O)c2cc3ccc(O)cc3oc2=O)c1`, the figure is 7.25% (inactive); as for `O=C(Nc1ccc(-c2csc(Nc3cccc(C(F)(F)F)c3)n2)cc1)c1cccc(C(F)(F)F)c1`, -4.63% (inactive); as for `Cc1ccc(Nc2ncnc3c2cnn3C)c(C)c1`, 1.06% (inactive).
Consider `CCOC(=O)c1ccc(NC(=O)CCn2c(=O)oc3ccccc32)cc1`, for which the max response was 9.25% (inactive).
As for `CCC(=O)Nc1ccc(C(=O)Nc2cc(C)on2)cc1`, the figure is 17.5% (active); as for `Cc1ccc(Oc2cc(NC(=O)CCCn3nc(C)c([N+](=O)[O-])c3C)cc([N+](=O)[O-])c2)cc1`, 6.56% (inactive).
As to `Cc1cccc(N=Nc2c(O)[nH]c3ccc(F)cc23)c1`, the max response is 49% (active).
As for `COc1ccc(C2c3[nH]c4ccccc4c3C[C@H]3C(=O)N(CC(C)C)CC(=O)N23)c(OC)c1` (some centres undefined), the figure is -3.45% (inactive); as for `COc1ccc(CN2CCC(c3nc4ccc(Cl)cc4[nH]3)CC2)cc1`, -5.26% (inactive); as for `CCOC(=O)c1cn(CC(=O)Nc2ccc(C(C)C)cc2)nn1`, -2.13% (inactive).
As for `CC1CCN(C(=O)c2ccccc2NC(=O)Cc2ccccc2)CC1`, the figure is 18.5% (inactive).
Turning to `Cc1cccc(N(C)C(=O)c2cc(S(=O)(=O)N3CCCCC3)c[nH]2)c1`, the max response is -1.63% (inactive).
As for `CN(C)c1cccc(C(=O)N2CCC(n3nccc3NC(=O)C3CCOC3)CC2)c1` (centres undefined), the figure is 5.41% (inactive).
The result for `COC(=O)c1ccc(CNC(=O)c2ccc3oc(C(C)C)nc3c2)cc1` reads 49.5% (active); that for `Cc1ccc2nc(SCc3cn4c(C)cc(C)nc4n3)[nH]c2c1`, -4.98% (inactive); that for `Cc1ccccc1N1CC(C(=O)Nc2nnc(SCCC3OCCO3)s2)CC1=O` (centres undefined), 0.819% (inactive).
As for `Cc1ccnc(NC(=O)C2CCN(S(=O)(=O)c3c(C)c(C)cc(C)c3C)CC2)c1`, the figure is 13.3% (active).
Take `Cc1ccc(N2C(=O)C3C(c4ccccc4)(C2=O)C3(c2ccccc2)c2ccccc2)cc1` (centres undefined): the max response is -4.14% (inactive).
As for `O=C(NCc1ccccc1)C1=C[C@H](C2CC2)C[C@H](OCc2ccc(CO)cc2)O1`, the max response is -2.61% (inactive).
As for `Cc1cc(C)c(NC(=O)CSc2nc3ccncc3[nH]2)c(C)c1`, the figure is 8.2% (inactive).
The result for `O=C(c1cc2ccccc2s1)N1CCN(c2ccccn2)CC1` reads -0.772% (inactive); that for `O=C(CN1CCN(c2ccc(Cl)cc2)CC1)N1CCCC1`, 6.76% (inactive).
